# Paper PMC11006913
# Changes are numbered by the printed parent chain.
# Legend:
# Test in all cases: PBM; 200 nM protein, PBS
# Conditions in all cases: dsDNA, one strand shown
# [1] = target: HOXB9 (Homo sapiens, UniProt P17482 171-250, T197M)
# [2] = target: HOXA4 (Homo sapiens, UniProt Q00056 201-287, W262R)
# [3] = target: HOXC9 (Homo sapiens, UniProt P31274 178-260, K195R)
# [4] = target: T1, VENTX (Homo sapiens, UniProt O95231 78-163)
# T1 sequence: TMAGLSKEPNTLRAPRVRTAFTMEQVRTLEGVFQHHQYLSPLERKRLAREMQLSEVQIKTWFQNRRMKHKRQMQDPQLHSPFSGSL
# [5] = target: HOXA7 (Homo sapiens, UniProt P31268 116-202)
# Chain of HOXA7 (Homo sapiens, UniProt P31268 116-202) (P31268 116-202): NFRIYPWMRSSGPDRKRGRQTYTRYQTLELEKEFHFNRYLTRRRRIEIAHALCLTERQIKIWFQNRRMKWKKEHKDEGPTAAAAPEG
# [6] = target: HOXC10 (Homo sapiens, UniProt Q9NYD6 254-340)
# Chain of HOXC10 (Homo sapiens, UniProt Q9NYD6 254-340) (Q9NYD6 254-340): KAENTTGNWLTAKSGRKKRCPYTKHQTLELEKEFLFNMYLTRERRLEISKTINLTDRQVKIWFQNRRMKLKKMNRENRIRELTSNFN
# [7] = target: T2, PAX4 (Homo sapiens, UniProt O43316 9-242)
# T2 sequence: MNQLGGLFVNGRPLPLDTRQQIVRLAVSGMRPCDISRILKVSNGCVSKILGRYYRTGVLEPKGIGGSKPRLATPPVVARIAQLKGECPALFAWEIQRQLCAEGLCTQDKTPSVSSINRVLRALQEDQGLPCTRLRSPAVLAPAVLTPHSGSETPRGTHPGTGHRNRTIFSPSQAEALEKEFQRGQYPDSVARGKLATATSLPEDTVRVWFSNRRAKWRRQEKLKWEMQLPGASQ
# [8] = target: HOXB9 (Homo sapiens, UniProt P17482 171-250)
# Chain of HOXB9 (Homo sapiens, UniProt P17482 171-250) (P17482 171-250): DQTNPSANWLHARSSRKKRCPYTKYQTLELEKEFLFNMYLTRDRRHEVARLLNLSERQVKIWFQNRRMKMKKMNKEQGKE
# [9] = target: HOXC9 (Homo sapiens, UniProt P31274 178-260)
# Chain of HOXC9 (Homo sapiens, UniProt P31274 178-260) (P31274 178-260): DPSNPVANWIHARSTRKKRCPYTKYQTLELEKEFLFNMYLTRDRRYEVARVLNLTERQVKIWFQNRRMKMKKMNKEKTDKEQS
# [10] = target: HOXC9 (Homo sapiens, UniProt P31274 178-260, R193K)
# Chain of HOXC9 (Homo sapiens, UniProt P31274 178-260, R193K) (P31274 178-260 R193K): as the sequence (P31274 178-260) above, with R16K counted along it
# [11] = target: HOXA4 (Homo sapiens, UniProt Q00056 201-287)
# Chain of HOXA4 (Homo sapiens, UniProt Q00056 201-287) (Q00056 201-287): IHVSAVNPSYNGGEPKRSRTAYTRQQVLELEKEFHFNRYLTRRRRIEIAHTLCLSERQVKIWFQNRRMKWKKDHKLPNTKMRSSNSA
# [12] = target: HOXC10 (Homo sapiens, UniProt Q9NYD6 254-340, K271E)
# Chain of HOXC10 (Homo sapiens, UniProt Q9NYD6 254-340, K271E) (Q9NYD6 254-340 K271E): as the sequence (Q9NYD6 254-340) above, with K18E counted along it
# [13] = target: VAX1 (Homo sapiens, UniProt Q5SQQ9 86-172)
# Chain of VAX1 (Q5SQQ9 86-172): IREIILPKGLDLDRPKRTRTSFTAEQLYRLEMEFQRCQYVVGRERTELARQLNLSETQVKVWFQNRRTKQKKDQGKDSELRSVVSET
# [14] = target: HOXB9 (Homo sapiens, UniProt P17482 171-250, R186Q)
# Chain of HOXB9 (Homo sapiens, UniProt P17482 171-250, R186Q) (P17482 171-250 R186Q): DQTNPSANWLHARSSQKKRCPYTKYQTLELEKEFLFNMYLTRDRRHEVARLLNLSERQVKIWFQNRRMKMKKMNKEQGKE
# [15] = target: HOXC9 (Homo sapiens, UniProt P31274 178-260, R222W)
# Chain of HOXC9 (Homo sapiens, UniProt P31274 178-260, R222W) (P31274 178-260 R222W): as the sequence (P31274 178-260) above, with R45W counted along it
# [16] = target: T3, PAX4 (Homo sapiens, UniProt O43316 9-242, R227W)
# T3 sequence: T2 sequence with R219W
# [17] = target: HOXA2 (Homo sapiens, UniProt O43364 129-215, Y150S)
# Chain of HOXA2 (Homo sapiens, UniProt O43364 129-215, Y150S) (O43364 129-215 Y150S): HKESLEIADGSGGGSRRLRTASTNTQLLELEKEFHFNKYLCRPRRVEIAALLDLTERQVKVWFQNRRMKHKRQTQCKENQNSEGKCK
# [18] = target: HOXA7 (Homo sapiens, UniProt P31268 116-202, W177C)
# Chain of HOXA7 (Homo sapiens, UniProt P31268 116-202, W177C) (P31268 116-202 W177C): as the sequence (P31268 116-202) above, with W62C counted along it
# [19] = target: HOXA2 (Homo sapiens, UniProt O43364 129-215)
# Chain of HOXA2 (Homo sapiens, UniProt O43364 129-215) (O43364 129-215): as the sequence (O43364 129-215 Y150S) above, with S22Y counted along it
# [20] = target: HOXB6 (Homo sapiens, UniProt P17509 132-218)
# Chain of HOXB6 (P17509 132-218): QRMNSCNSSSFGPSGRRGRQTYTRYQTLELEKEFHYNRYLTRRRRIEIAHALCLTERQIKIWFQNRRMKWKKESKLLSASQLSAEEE
# Chain of HOXB9 (Homo sapiens, UniProt P17482 171-250, T197M) (P17482 171-250 T197M): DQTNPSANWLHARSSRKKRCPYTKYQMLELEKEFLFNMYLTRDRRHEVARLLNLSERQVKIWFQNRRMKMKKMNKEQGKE
# Chain of HOXA4 (Homo sapiens, UniProt Q00056 201-287, W262R) (Q00056 201-287 W262R): as the sequence (Q00056 201-287) above, with W62R counted along it
# Chain of HOXC9 (Homo sapiens, UniProt P31274 178-260, K195R) (P31274 178-260 K195R): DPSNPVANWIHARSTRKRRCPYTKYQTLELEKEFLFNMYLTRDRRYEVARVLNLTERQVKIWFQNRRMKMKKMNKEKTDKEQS
Sequence,binding signal [1],binding signal [2],binding signal [3],binding signal [4],binding signal [5],binding signal [6],binding signal [7],binding signal [8],binding signal [9],binding signal [10],binding signal [11],binding signal [12],binding signal [13],binding signal [14],binding signal [15],binding signal [16],binding signal [17],binding signal [18],binding signal [19],binding signal [20]
TAATTAAA,"10.3 upbm affinity estimate (log intensity, higher = more binding, comparable within an allelic series)","10.8 upbm affinity estimate (log intensity, higher = more binding, comparable within an allelic series)","13.1 upbm affinity estimate (log intensity, higher = more binding, comparable within an allelic series)","12.5 upbm affinity estimate (log intensity, higher = more binding, comparable within an allelic series)","11.9 upbm affinity estimate (log intensity, higher = more binding, comparable within an allelic series)","12.7 upbm affinity estimate (log intensity, higher = more binding, comparable within an allelic series)","12.5 upbm affinity estimate (log intensity, higher = more binding, comparable within an allelic series)","12.4 upbm affinity estimate (log intensity, higher = more binding, comparable within an allelic series)","13 upbm affinity estimate (log intensity, higher = more binding, comparable within an allelic series)","13 upbm affinity estimate (log intensity, higher = more binding, comparable within an allelic series)","14.1 upbm affinity estimate (log intensity, higher = more binding, comparable within an allelic series)","12.7 upbm affinity estimate (log intensity, higher = more binding, comparable within an allelic series)","13.3 upbm affinity estimate (log intensity, higher = more binding, comparable within an allelic series)","12.1 upbm affinity estimate (log intensity, higher = more binding, comparable within an allelic series)","11.5 upbm affinity estimate (log intensity, higher = more binding, comparable within an allelic series)","11.2 upbm affinity estimate (log intensity, higher = more binding, comparable within an allelic series)","10.9 upbm affinity estimate (log intensity, higher = more binding, comparable within an allelic series)","8.8 upbm affinity estimate (log intensity, higher = more binding, comparable within an allelic series)","12.9 upbm affinity estimate (log intensity, higher = more binding, comparable within an allelic series)","12.3 upbm affinity estimate (log intensity, higher = more binding, comparable within an allelic series)"
ATAATTAA,"10.3 upbm affinity estimate (log intensity, higher = more binding, comparable within an allelic series)","10.9 upbm affinity estimate (log intensity, higher = more binding, comparable within an allelic series)","12.9 upbm affinity estimate (log intensity, higher = more binding, comparable within an allelic series)","12.5 upbm affinity estimate (log intensity, higher = more binding, comparable within an allelic series)","12.1 upbm affinity estimate (log intensity, higher = more binding, comparable within an allelic series)","12.5 upbm affinity estimate (log intensity, higher = more binding, comparable within an allelic series)","12.4 upbm affinity estimate (log intensity, higher = more binding, comparable within an allelic series)","12.1 upbm affinity estimate (log intensity, higher = more binding, comparable within an allelic series)","12.9 upbm affinity estimate (log intensity, higher = more binding, comparable within an allelic series)","12.8 upbm affinity estimate (log intensity, higher = more binding, comparable within an allelic series)","14.3 upbm affinity estimate (log intensity, higher = more binding, comparable within an allelic series)","12.3 upbm affinity estimate (log intensity, higher = more binding, comparable within an allelic series)","13.5 upbm affinity estimate (log intensity, higher = more binding, comparable within an allelic series)","11.9 upbm affinity estimate (log intensity, higher = more binding, comparable within an allelic series)","11.2 upbm affinity estimate (log intensity, higher = more binding, comparable within an allelic series)","11.2 upbm affinity estimate (log intensity, higher = more binding, comparable within an allelic series)","11 upbm affinity estimate (log intensity, higher = more binding, comparable within an allelic series)","8.99 upbm affinity estimate (log intensity, higher = more binding, comparable within an allelic series)","13 upbm affinity estimate (log intensity, higher = more binding, comparable within an allelic series)","12.4 upbm affinity estimate (log intensity, higher = more binding, comparable within an allelic series)"
AATAATTA,"10.3 upbm affinity estimate (log intensity, higher = more binding, comparable within an allelic series)","10.9 upbm affinity estimate (log intensity, higher = more binding, comparable within an allelic series)","12.7 upbm affinity estimate (log intensity, higher = more binding, comparable within an allelic series)","12.4 upbm affinity estimate (log intensity, higher = more binding, comparable within an allelic series)","11.9 upbm affinity estimate (log intensity, higher = more binding, comparable within an allelic series)","12.2 upbm affinity estimate (log intensity, higher = more binding, comparable within an allelic series)","12.3 upbm affinity estimate (log intensity, higher = more binding, comparable within an allelic series)","11.9 upbm affinity estimate (log intensity, higher = more binding, comparable within an allelic series)","12.7 upbm affinity estimate (log intensity, higher = more binding, comparable within an allelic series)","12.6 upbm affinity estimate (log intensity, higher = more binding, comparable within an allelic series)","14.2 upbm affinity estimate (log intensity, higher = more binding, comparable within an allelic series)","11.9 upbm affinity estimate (log intensity, higher = more binding, comparable within an allelic series)","13.3 upbm affinity estimate (log intensity, higher = more binding, comparable within an allelic series)","11.6 upbm affinity estimate (log intensity, higher = more binding, comparable within an allelic series)","11.1 upbm affinity estimate (log intensity, higher = more binding, comparable within an allelic series)","11.2 upbm affinity estimate (log intensity, higher = more binding, comparable within an allelic series)","10.9 upbm affinity estimate (log intensity, higher = more binding, comparable within an allelic series)","9.07 upbm affinity estimate (log intensity, higher = more binding, comparable within an allelic series)","12.9 upbm affinity estimate (log intensity, higher = more binding, comparable within an allelic series)","12.3 upbm affinity estimate (log intensity, higher = more binding, comparable within an allelic series)"
CATAATTA,"10.3 upbm affinity estimate (log intensity, higher = more binding, comparable within an allelic series)","10.9 upbm affinity estimate (log intensity, higher = more binding, comparable within an allelic series)","12.8 upbm affinity estimate (log intensity, higher = more binding, comparable within an allelic series)","12.6 upbm affinity estimate (log intensity, higher = more binding, comparable within an allelic series)","12 upbm affinity estimate (log intensity, higher = more binding, comparable within an allelic series)","12.3 upbm affinity estimate (log intensity, higher = more binding, comparable within an allelic series)","12.5 upbm affinity estimate (log intensity, higher = more binding, comparable within an allelic series)","11.9 upbm affinity estimate (log intensity, higher = more binding, comparable within an allelic series)","12.8 upbm affinity estimate (log intensity, higher = more binding, comparable within an allelic series)","12.8 upbm affinity estimate (log intensity, higher = more binding, comparable within an allelic series)","14.3 upbm affinity estimate (log intensity, higher = more binding, comparable within an allelic series)","12.2 upbm affinity estimate (log intensity, higher = more binding, comparable within an allelic series)","13.6 upbm affinity estimate (log intensity, higher = more binding, comparable within an allelic series)","11.7 upbm affinity estimate (log intensity, higher = more binding, comparable within an allelic series)","11.1 upbm affinity estimate (log intensity, higher = more binding, comparable within an allelic series)","11.3 upbm affinity estimate (log intensity, higher = more binding, comparable within an allelic series)","11.1 upbm affinity estimate (log intensity, higher = more binding, comparable within an allelic series)","9.06 upbm affinity estimate (log intensity, higher = more binding, comparable within an allelic series)","13 upbm affinity estimate (log intensity, higher = more binding, comparable within an allelic series)","12.4 upbm affinity estimate (log intensity, higher = more binding, comparable within an allelic series)"
ATTAATTG,"10.3 upbm affinity estimate (log intensity, higher = more binding, comparable within an allelic series)","10.7 upbm affinity estimate (log intensity, higher = more binding, comparable within an allelic series)","12.8 upbm affinity estimate (log intensity, higher = more binding, comparable within an allelic series)","12.8 upbm affinity estimate (log intensity, higher = more binding, comparable within an allelic series)","12 upbm affinity estimate (log intensity, higher = more binding, comparable within an allelic series)","12.2 upbm affinity estimate (log intensity, higher = more binding, comparable within an allelic series)","12.4 upbm affinity estimate (log intensity, higher = more binding, comparable within an allelic series)","12.2 upbm affinity estimate (log intensity, higher = more binding, comparable within an allelic series)","12.9 upbm affinity estimate (log intensity, higher = more binding, comparable within an allelic series)","12.7 upbm affinity estimate (log intensity, higher = more binding, comparable within an allelic series)","14 upbm affinity estimate (log intensity, higher = more binding, comparable within an allelic series)","12.2 upbm affinity estimate (log intensity, higher = more binding, comparable within an allelic series)","13.2 upbm affinity estimate (log intensity, higher = more binding, comparable within an allelic series)","11.8 upbm affinity estimate (log intensity, higher = more binding, comparable within an allelic series)","11.2 upbm affinity estimate (log intensity, higher = more binding, comparable within an allelic series)","11 upbm affinity estimate (log intensity, higher = more binding, comparable within an allelic series)","11 upbm affinity estimate (log intensity, higher = more binding, comparable within an allelic series)","8.87 upbm affinity estimate (log intensity, higher = more binding, comparable within an allelic series)","12.6 upbm affinity estimate (log intensity, higher = more binding, comparable within an allelic series)","12.3 upbm affinity estimate (log intensity, higher = more binding, comparable within an allelic series)"
TAATTATA,"10.3 upbm affinity estimate (log intensity, higher = more binding, comparable within an allelic series)","10.8 upbm affinity estimate (log intensity, higher = more binding, comparable within an allelic series)","12.8 upbm affinity estimate (log intensity, higher = more binding, comparable within an allelic series)","12.4 upbm affinity estimate (log intensity, higher = more binding, comparable within an allelic series)","11.8 upbm affinity estimate (log intensity, higher = more binding, comparable within an allelic series)","12.3 upbm affinity estimate (log intensity, higher = more binding, comparable within an allelic series)","12.2 upbm affinity estimate (log intensity, higher = more binding, comparable within an allelic series)","11.9 upbm affinity estimate (log intensity, higher = more binding, comparable within an allelic series)","12.8 upbm affinity estimate (log intensity, higher = more binding, comparable within an allelic series)","12.7 upbm affinity estimate (log intensity, higher = more binding, comparable within an allelic series)","14.2 upbm affinity estimate (log intensity, higher = more binding, comparable within an allelic series)","12.2 upbm affinity estimate (log intensity, higher = more binding, comparable within an allelic series)","13.3 upbm affinity estimate (log intensity, higher = more binding, comparable within an allelic series)","11.6 upbm affinity estimate (log intensity, higher = more binding, comparable within an allelic series)","11.2 upbm affinity estimate (log intensity, higher = more binding, comparable within an allelic series)","11.1 upbm affinity estimate (log intensity, higher = more binding, comparable within an allelic series)","11.1 upbm affinity estimate (log intensity, higher = more binding, comparable within an allelic series)","9 upbm affinity estimate (log intensity, higher = more binding, comparable within an allelic series)","13 upbm affinity estimate (log intensity, higher = more binding, comparable within an allelic series)","12.3 upbm affinity estimate (log intensity, higher = more binding, comparable within an allelic series)"
